Data as given in PubChem BioAssay (NCI).
Where “and” joins values, the source holds several entries; their conditions need not be identical. Equal entries are not always repeated. This is part of a sample that, as a whole, favours compounds with a hit. Of some 83,000 tested, about 20% had one in any assay.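 Results are percent growth after 48 hours of single-concentration exposure. 100 means growth as in untreated cells, lower positive values show inhibition; negative values down to -100 show cell death.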 Calls of active or inactive are those of the source. How the source made its calls: active means growth percent below 10; inactive means the rest.

Key:
Test in all cases: NCI-60 one-dose screen, 48 h (100 = growth as untreated, 0 = no growth, -100 = all killed)
T-47D breast = settings: 10 µM unless noted
BT-549 breast = settings: 10 µM unless noted
MDA-MB-435 melanoma = settings: 10 µM unless noted
SW-620 colon = settings: 10 µM unless noted
MCF7 breast = test system: MCF7 breast
HCT-116 colon = settings: 10 µM unless noted
HCC-2998 colon = settings: 10 µM unless noted
KM12 colon = settings: 10 µM unless noted

| Structure (SMILES) | growth (T-47D breast) | growth (BT-549 breast) | growth (MDA-MB-435 melanoma) | growth (SW-620 colon) | growth (MCF7 breast; 10 µM) | growth (HCT-116 colon) | growth (HCC-2998 colon) | growth (KM12 colon) | growth (MCF7 breast; 100 µM) |
| --- | --- | --- | --- | --- | --- | --- | --- | --- | --- |
| O=C(/C=C/c1cccc(Cl)c1)c1ccccc1 | 96.8% (inactive) and 88.3% (inactive) | 98.4% (inactive) and 85.2% (inactive) | 88.1% (inactive) and 59.8% (inactive) | 52.8% (inactive) and 39.4% (inactive) | 31.4% (inactive) and 15.7% (inactive) | 12.3% (inactive) and -17.1% (active) | 92.5% (inactive) | 63.2% (inactive) and 30.8% (inactive) | – |
| C/C=C1\SC(=S)NC1=O | 92.6% (inactive) | 95.7% (inactive) | 101% (inactive) | 112% (inactive) | 86.9% (inactive) | 96.9% (inactive) | – | 106% (inactive) | – |
| O=C1c2ccccc2C(=O)N1c1ccccc1 | 95.7% (inactive) | 107% (inactive) | 98.7% (inactive) | 109% (inactive) | 96.6% (inactive) | 105% (inactive) | 102% (inactive) | 107% (inactive) | – |
| N#CSCC(=O)c1ccc(Cl)cc1 | 71.4% (inactive) | 43.7% (inactive) | 15.8% (inactive) | 22.7% (inactive) | 10.7% (inactive) | -16.3% (active) | – | 14.7% (inactive) | – |
| Cc1ccnc2c1ccc1c(C)ccnc12 | 6.3% (active) | 23.2% (inactive) | 32% (inactive) | 30.2% (inactive) | 13.9% (inactive) | 13.7% (inactive) | 51.3% (inactive) | 24.2% (inactive) | – |
| CN(C)c1ccc(/C=N/N=C(\C#N)[S][Sn]([Cl])([c]2ccccc2)[c]2ccccc2)cc1 | -65.8% (active) | 57.5% (inactive) | 15.6% (inactive) | -52.2% (active) | -81.9% (active) | -59.4% (active) | – | 63.3% (inactive) | – |
| O=C1N[C@H]2[C@H](CS[C@H]2CCCCC(=O)N(CCP(c2ccccc2)c2ccccc2)CCP(c2ccccc2)c2ccccc2)N1 | 74.8% (inactive) | 96.9% (inactive) | 96.1% (inactive) | 88.7% (inactive) | 20.9% (inactive) | 35.5% (inactive) | 88.9% (inactive) | 59.9% (inactive) | – |
| Cc1ccc(C(=Nc2ccccc2)N=P(c2ccccc2)(c2ccccc2)c2ccccc2)cc1 | -33.4% (active) | -26.9% (active) | -76.4% (active) | -40.7% (active) | -39.7% (active) | -37.8% (active) | – | -70.9% (active) | – |
| CCCCCCC(C)c1ccccc1O (stereo not given) (tested in a mixture with another compound) | 94.8% (inactive) | 108% (inactive) | 98.7% (inactive) | 103% (inactive) | 116% (inactive) | 111% (inactive) | 103% (inactive) | 107% (inactive) | – |
| COc1ccccc1/C=C\C(=O)c1ccccc1 | 81.9% (inactive) | 83.2% (inactive) | 46.4% (inactive) | 2.63% (active) | 5.24% (active) | 22% (inactive) | 97% (inactive) | 29.5% (inactive) | – |
| Cc1c2ccccc2c(C)c2c1ccc1ccccc12 | 65.3% (inactive) | 98.8% (inactive) | 92% (inactive) | 99.9% (inactive) | 32.2% (inactive) | 81.3% (inactive) | 104% (inactive) | 89.3% (inactive) | – |
| O=[N+]([O-])c1ccc(N=Nc2ccc(O)cc2O)cc1 | 27.4% (inactive) | 64.5% (inactive) | 10.1% (inactive) | 47.8% (inactive) | 26% (inactive) | 17.5% (inactive) | 31.6% (inactive) | 64.3% (inactive) | – |
| O=C1c2cccnc2-c2nccc3c2c1nc1cc(Br)ccc13 | -34.3% (active) and -63.8% (active) | -73.9% (active) and -67.8% (active) | -68.4% (active) and -94.5% (active) | -63.4% (active) and -74.8% (active) | -41.9% (active) and -57.8% (active) | -81.5% (active) and -68.7% (active) | -100% (active) and -82.7% (active) | -96.7% (active) and -76.7% (active) | – |
| O=C(Nc1ccc(F)cc1)ON=C1CCCCC1 | 79% [100 µM] (inactive) | 106% [100 µM] (inactive) | 98.1% [100 µM] (inactive) | 99.8% [100 µM] (inactive) | – | 99.2% [100 µM] (inactive) | – | 92.9% [100 µM] (inactive) | 98.2% (inactive) |
| C=C(Cl)C(=NC(C)(C)C)Nc1ccccc1C | 64% (inactive) | 102% (inactive) | 32.2% (inactive) | 72.5% (inactive) | 66.6% (inactive) | 66.5% (inactive) | 113% (inactive) | 80.9% (inactive) | – |
